Measurements as given in publication PMC5540273 (PLoS ONE, 2017).

Legend:
Settings in all cases: concentration: 1 μM, replicates: in singlicate; n = 1
PRKX = test system: PRKX
PRP4 = test system: PRP4
PYK2 = test system: T1, PYK2
T1 construct: gene PTK2B

QSK = test system: QSK
RAF1 = test system: RAF1
RET = test system: RET
RIOK1 = test system: RIOK1
RIOK2 = test system: RIOK2
RIOK3 = test system: RIOK3
RIPK1 = test system: RIPK1
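Further: KINOMEscan kinase panel screen.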

Row | SMILES | %Inh (PRKX) [%] | %Inh (PRP4) [%] | %Inh (PYK2) [%] | %Inh (QSK) [%] | %Inh (RAF1) [%] | %Inh (RET) [%] | %Inh (RIOK1) [%] | %Inh (RIOK2) [%] | %Inh (RIOK3) [%] | %Inh (RIPK1) [%]
1 | CCc1ccc(-c2ccc3c(c2)-c2nn(C)cc2S(=O)(=O)N3C)cc1 | 0 | 27 | 0 | 0 | 19 | 16 | 15 | 0 | 0 | 12
2 | C[C@@H]1CC[C@H](C(=O)NC2CCCCC2)CN1c1cc(-c2ccc3c(N)n[nH]c3c2)nc(N)n1 [GSK2291363] | 84 | 26 | 24 | 7 | 16 | 53 | 96.1 | 22 | 93.7 | 22
3 | O=C(NCCNc1ccnc(Nc2ccc(F)cc2)n1)Nc1ccc2c(c1)OCO2 [GSK1379882] | 30 | 47 | 9 | 0 | 5 | 0 | 15 | 0 | 15 | 25
4 | COc1cc2nccc(Nc3cccc(Oc4ccccc4)c3)c2cc1OC.Cl [GW284543] | 22 | 19 | 0 | 5 | 5 | 25 | 21 | 0 | 4 | 0
5 | Cc1nnc(-c2ccc3ncn(-c4ccc(S(C)=O)cc4)c3c2)o1 (stereo not shown) | 3 | 0 | 12 | 0 | 0 | 7 | 6 | 11 | 20 | 4
6 | Nc1nc(N)c2nc(-c3ccccc3)[nH]c2n1 [SKF-12778] | 7 | 0 | 0 | 10 | 11 | 25 | 20 | 37 | 8 | 18
7 | CC(C)(C)c1ccc(C(=O)Nc2cn3cc(-c4ccccc4)ccc3n2)cc1 | 3 | 19 | 0 | 0 | 0 | 0 | 2 | 14 | 22 | 0
8 | O=C(Nc1n[nH]c2cc(-c3ccccc3F)ccc12)C1CC1 [SB-733371] | 0 | 7 | 15 | 6 | 35 | 0 | 50 | 0 | 63 | 78
9 | COc1cc2ncn(-c3cc(OCc4ccncc4Br)c(C(N)=O)s3)c2cc1OC [GW854278] | 26 | 0 | 7 | 2 | 7 | 20 | 38 | 14 | 39 | 3
10 | COC(=O)c1c(-c2ccccc2)c2cc(C)ccc2c(=O)n1Cc1ccccc1 | 0 | 4 | 0 | 0 | 66 | 13 | 3 | 0 | 0 | 0
11 | Cc1ccccc1COc1cc(-n2cnc3cc(Cl)ccc32)sc1C(N)=O [GW813349] | 0 | 19 | 4 | 0 | 0 | 7 | 23 | 27 | 13 | 16
12 | OCCCNc1nccc(-c2c(-c3cccc(C(F)(F)F)c3)nn3cc(C(F)(F)F)ccc23)n1 [GW630813] | 0 | 17 | 5 | 0 | 0 | 11 | 38 | 0 | 14 | 0
13 | CCCC(=O)Nc1n[nH]c2ncc(-c3cccc4ccccc34)cc12 [SB-642057] | 12 | 26 | 0 | 13 | 9 | 33 | 19 | 0 | 0 | 0
14 | COc1ccc(-n2cnc3c(N)ncnc32)cc1 [SKF-97236] | 15 | 0 | 0 | 0 | 0 | 34 | 14 | 28 | 0 | 0
15 | Cl.c1ccc(Cn2cnc3cc(Nc4ncnc5ccccc45)ccc32)cc1 [GW272142] | 31 | 28 | 10 | 0 | 3 | 3 | 35 | 0 | 38 | 8
16 | O=C(Nc1ccc2c(c1)OCO2)NC1CCN(c2ccnc(NCc3ccc(F)cc3)n2)CC1 [GSK1379859] | 3 | 0 | 0 | 0 | 3 | 21 | 33 | 0 | 30 | 17
